The campaign covered roughly 87,000 compounds. About 360 (0.41%) were called active. What follows is part of a selection rich in actives, with near analogues and random picks from the rest. Values without a mark were called inactive. Rule as the data show it: active = cytotoxicity above about 50%; inactive = the rest.

Consider 103 compounds from PubChem BioAssay AID620 (Sanford-Burnham Center for Chemical Genomics, 2007).

The nature of this assay: cytotoxicity in HT1080 fibrosarcoma cells, cell-based, fluorescence readout (AID 620).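 Also: cells exposed to compound overnight then 4 h with Alamar Blue; 0% = vehicle DMSO and 100% = killing control.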 The settings on record: HT1080 viability, at 10 µM, active compounds read high.
With `COc1ccc(C(=O)Nc2nc3ccccc3[nH]2)cc1OC`, the cytotoxicity is 0.5%. With `c1ccc(NCc2nnc3n2CCCCC3)cc1`, the cytotoxicity was 1.8%. To `CCCCCCCC(=O)OCC(O)CO` (stereo not drawn) belongs -0.9%. Turning to `O=C(CSc1nc2c(c(=O)n1-c1ccc(Cl)cc1)SCC2)N1CCCC1`, the cytotoxicity is -1.5%. As for `COc1cc(/C=N/Nc2nc3ccccc3o2)cc(OC)c1O`, the cytotoxicity was 17.8%. Consider `CCCCCCSc1cc(C)nc2ncnn12`, for which the cytotoxicity was -4.5%.

In the case of `Cc1ccc(NC(=O)C2(N(CC(C)C)C(=O)Cn3nnnc3N)CCCCC2)cc1`, the cytotoxicity is 3%. Consider `COC(=O)[C@@]1(Cc2ccc(F)cc2)[C@H]2c3cc(C(=O)N4CCCC4)n(CCc4ccc(O)c(O)c4)c3C[C@H]2CN1C(=O)c1ccccc1`, for which the cytotoxicity was -15.9%. On to `CC1=CC(C)(C)N(C(=O)CSc2nccn2C)c2cc(C)ccc21`, for which the cytotoxicity is -6.8%. In the case of `O=C1NC(c2ccccc2)=C(c2nc3ccccc3s2)C(c2ccc(F)cc2)N1` (stereo not drawn), the cytotoxicity was -3.1%. Take `CN1Cc2cc(C(=O)c3ccccc3O)cnc2NC1=O`: the cytotoxicity was -10.1%. To `CC(=O)NC1=NN(C(C)=O)C(C)(c2cccs2)S1` (stereo not drawn) belongs 65.3% (active); to `Cc1ccc2c(c1)c1c3n2CCN(C(=O)Cn2c(-c4ccccc4)noc2=O)C3CCC1` (stereo not drawn), 4.8%. To `CN1C(=O)CSc2ccc(NC(=O)N3CCc4ccccc43)cc21` belongs 64.2% (active); to `Cn1c(=O)[nH]c(=O)c2c1nc(CN1CCN(c3ccccc3F)CC1)n2CC(N)=O`, -7.3%; to `COC(=O)c1c(N)sc(C(C)=O)c1C`, -8.8%. On to `COc1ccc(NC(=O)CSc2nnc(-c3ccccc3C)n2C)cc1`, for which the cytotoxicity was 3%. As to `CCCCCCn1c2c(c(=N)c3c1CCC3)CCC2`, the cytotoxicity is 12.4%. In the case of `Cc1cc(NC(=O)c2ccco2)ccc1-n1cnnn1`, the cytotoxicity is -8.1%. `CCOc1cc(/C=N/n2cnnc2)ccc1O`: the cytotoxicity was -5%. Regarding `CN(CC(=O)NC1CCCCCCC1)S(=O)(=O)c1cccc2cccnc12`, the cytotoxicity is -11.8%.

Take `CCOc1ccccc1NC(=O)N1CCC(c2nc3ccccc3[nH]2)CC1`: the cytotoxicity was 2.8%. On to `COc1ccc(-n2nnnc2S(=O)(=O)Cc2ccc(C(=O)O)cc2)cc1`, for which the cytotoxicity is 11.4%. Take `COC(=O)c1ccc(NC(=O)CSc2nc3cccnc3n2C)cc1`: the cytotoxicity is -2.4%. With `N#CC1=C(N)Oc2cc(O)ccc2C1c1cccs1` (stereo not drawn), the cytotoxicity was -3.3%. For the compound `COCCOC(=O)c1[nH]c2c(c1C)C(=O)CC(c1ccc(F)cc1)C2` (stereo not drawn), the cytotoxicity was -9%.

For the compound `COc1ccc(CCNS(=O)(=O)c2ccc(N3CCCC3=O)cc2)cc1`, the cytotoxicity is -12.5%. As to `O=S(=O)(c1ccc(N2CCC(c3ccc(Cl)cc3)=N2)cc1)N(CCO)CCO`, the cytotoxicity was -11.6%.

On to `Cc1c(C(=O)OC2CCCCC2)[nH]c2c1C(=O)CC(C)(C)C2`, for which the cytotoxicity is -1.3%. For `COc1ccc(S(=O)(=O)N2CCN(S(=O)(=O)c3ccc4c(c3)OCCO4)CC2)cc1`, the cytotoxicity was 2.3%. As to `O=C(CSCc1ccccc1)Nc1ccc(Cl)cn1`, the cytotoxicity is 20.2%. On to `O=C(CCn1c(=S)[nH]c2ccccc2c1=O)N1CCOCC1`, for which the cytotoxicity is -2.8%. As for `Oc1ccc(CN2CCc3ccccc3C2)c2cccnc12`, the figure is 33.5%; as for `O=C(CSc1oc(-c2ccc(F)cc2)nc1S(=O)(=O)c1ccc(F)cc1)NCC1CCCO1` (stereo not drawn), 4.4%.

Turning to `COc1ccc(S(=O)(=O)Nc2cc3c4c(oc3c3ccccc23)CC(C)(C)CC4=O)cc1`, the cytotoxicity is -13.5%.

Consider `CCCCNC(=O)c1cc2c(=O)n3cccc(C)c3nc2n(Cc2ccncc2)c1=N`, for which the cytotoxicity is 54.1% (active). As for `C[N+]1(CC(=O)Nc2ccc(F)cc2)CCN(C(=O)c2ccco2)CC1`, the figure is 15.7%; as for `CCCCN(C)Cc1c(O)ccc2c(-c3ccccc3)cc(=O)oc12`, 11.9%.

In the case of `COc1ccc(NC(=O)Nc2ncccc2C)cc1`, the cytotoxicity was 0.5%. With `N#CC1=C(N)Oc2cc(O)ccc2C1c1ccccc1` (stereo not drawn), the cytotoxicity is -0.8%. In the case of `COc1ccc(C)cc1NC(=O)CNC(=O)Cn1ccc2ccccc2c1=O`, the cytotoxicity was 7.1%. As for `CC(=O)c1c(C)[nH]c(C(=O)N2CCN(c3ccc(F)cc3)CC2)c1C`, the figure is -1.4%; as for `COC(=O)c1sc(N)c(C(=O)OC)c1COC(=O)c1c(C)noc1C`, 50.8% (active). Consider `CC(=O)N1CCCc2cc(S(=O)(=O)N(CC(C)C)CC(C)C)ccc21`, for which the cytotoxicity is -25.7%. For `Cc1nnc(NC(=O)CSc2nccn2-c2cccc(C)c2C)s1`, the cytotoxicity is 54.7% (active).

Consider `CCc1ccc2[nH]cc(C(=O)N3CCCCCC3)c(=O)c2c1`, for which the cytotoxicity was -11%.

Consider `Cc1nnc(SCCn2c(N3CCN(C)CC3)nc3c2c(=O)n(C)c(=O)n3C)s1`, for which the cytotoxicity was -3.5%. Turning to `CCN(Cc1ccccc1)S(=O)(=O)c1ccc(S(=O)(=O)N(Cc2ccccn2)Cc2ccco2)cc1`, the cytotoxicity is 11.3%. On to `O=C(CCn1c(=O)sc2ccccc21)NCc1ccccc1`, for which the cytotoxicity was 0%. With `CCn1c(CC(=O)Nc2ccc(C)c(Cl)c2)nnc1SCC(=O)Nc1nc(C)cs1`, the cytotoxicity is -12.9%. As to `Nc1nonc1C(=O)NCCNCc1cc(Br)ccc1OCc1ccc(F)cc1`, the cytotoxicity was 21.8%. For `CCOc1ccc2nc(NCCO)[nH]c2c1`, the cytotoxicity was -12%. As for `O=C(CN(C1CCCCC1)S(=O)(=O)c1ccccc1)NCc1cccnc1`, the figure is 1.3%; as for `Cc1cccc2cc(CN(CCN3CCOCC3)C(=O)Nc3ccccc3F)c(=O)[nH]c12`, 13.6%; as for `CCOCCCNC(=O)c1ccc(OC)cc1`, -2.5%. In the case of `COc1cccc(-n2nnnc2SCC(=O)NC2CCCC2)c1`, the cytotoxicity was -4.7%.

As for `Cc1ccc2nc3sc(C(=O)N4CCOCC4)c(N)c3cc2c1`, the cytotoxicity is 55.8% (active). As for `O=C(CSCc1c(Cl)cccc1Cl)NCc1ccco1`, the cytotoxicity is 6.4%. As for `C=CCSc1nccc(-c2nn(-c3ccc(C)cc3)ccc2=O)n1`, the cytotoxicity was 44.5%. For the compound `O=C(OCn1ncc(Br)c(Br)c1=O)c1c(F)cccc1F`, the cytotoxicity is 100% (active).

In the case of `CC(=O)Nc1cc(-c2ccc(Cl)cc2)nn1-c1ccccc1`, the cytotoxicity was 1.4%. As to `COc1cc(OC)c(NC(=O)CCc2ccccc2)cc1Cl`, the cytotoxicity is -15.4%. As for `CCCCCc1ccc(-c2ccc(=O)[nH]n2)cc1`, the figure is 15.3%. For `CCCC1=Nc2cc(C(=O)NCCCOCC)ccc2Sc2ccccc21`, the cytotoxicity was 63.8% (active). To `CN1C(=O)CSc2ccc(NC(=O)N3CCN(c4ccccn4)CC3)cc21` belongs -6.2%; to `COC(=O)Nc1ccc(S(=O)(=O)N2CCCc3ccccc32)cc1`, 53% (active); to `CCn1c(SCC(=O)Nc2ccc3c(c2)OCO3)nnc1-c1cnccn1`, 102% (active). To `CCOC(=O)C1=C(C)N(CCCC(=O)O)C(=O)NC1c1ccccc1OC(=O)c1cccs1` (stereo not drawn) belongs -19.7%. For the compound `CCOc1ccccc1-c1nc(-c2cc3ccccc3nc2OC)no1`, the cytotoxicity is -4.6%. As to `CN(C)S(=O)(=O)c1ccc(S(=O)(=O)N(CC(=O)Nc2ccccc2)Cc2ccco2)cc1`, the cytotoxicity was 4.9%. As to `CC(C)CCOc1ccc(C(=O)O)cc1`, the cytotoxicity was -1.4%. Take `CCCCCn1c(=O)[nH]c2cc(C(=O)NCCCN3CCCCC3)ccc2c1=O`: the cytotoxicity is -6%. Consider `COc1cccc2c(=O)n(CC(=O)NC3CCCC3)ccc12`, for which the cytotoxicity was 2.2%.

As to `COc1ccc2cc(-c3nc4ccccc4n3C)c(=O)oc2c1`, the cytotoxicity was -1.5%. Take `COC(=O)N1[C@H](C)C=C[C@]1(Cc1ccccc1)C(=O)O`: the cytotoxicity was 90.8% (active). `COn1c(=O)c(-c2cccs2)[n+]([O-])c2ccccc21`: the cytotoxicity was -15.3%. `CC1=CC(C)(C)Nc2ccc(OC(=O)CN3C(=O)C4CCCCC4C3=O)cc21` (stereo not drawn): the cytotoxicity is -1%.

Take `CC1=CC(C)(C)Nc2ccc(OC(=O)c3ccco3)cc21`: the cytotoxicity was 59.2% (active). As for `CCC(=O)Nc1ccc(OC)cc1OC`, the figure is -3.2%. `COc1ccc(OC)c(Nc2cc(-c3ccccc3)nc(N)n2)c1`: the cytotoxicity was 56.1% (active). Take `CCn1c(=O)n(CC)c2cc(S(=O)(=O)N3CCC(c4ccccc4)CC3)ccc21`: the cytotoxicity was -6.5%. As for `O=C1CC(c2cccs2)c2cc3c(cc2N1)OCCO3` (stereo not drawn), the cytotoxicity is -3.6%. `CCc1nnc(NC(=O)Cn2nc(-c3ccccc3OC)ccc2=O)s1`: the cytotoxicity is 10.1%. Take `CC(C)(C)C(=O)/C(=C\c1ccc([N+](=O)[O-])cc1)n1cncn1`: the cytotoxicity is 89% (active).

For `Cc1ccc(Cn2c(-n3nc(C)cc3C)nc3c2c(=O)[nH]c(=O)n3C)cc1`, the cytotoxicity was -7.9%. To `COc1ccccc1C1CC(=O)Nc2cc3c(cc21)OCCO3` (stereo not drawn) belongs 52.2% (active); to `Cc1cc(NC(=O)C2CC(=O)OC2c2ccccc2)no1` (stereo not drawn), 10.6%. Consider `CC(=O)OC(C(=O)NC1CCCCC1)c1ccc(C#N)cc1` (stereo not drawn), for which the cytotoxicity was -3.2%. In the case of `O=C(NCc1ccccc1)C1CCN(S(=O)(=O)N2CCCCCC2)CC1`, the cytotoxicity is -5.9%. For `CN(C)c1ccc2c(c1)OC(N)=C(C#N)C2c1cccc(F)c1` (stereo not drawn), the cytotoxicity is 56% (active). Consider `CCOc1ccc(C(=O)N2CCCC2)cc1OC`, for which the cytotoxicity is 4.1%. As for `Cc1ccc2c(c1)c1c3n2CCCNC3CCC1` (stereo not drawn), the cytotoxicity is -1.3%. For the compound `Cc1nn2c(-c3ccc(Cl)cc3Cl)nnc2s1`, the cytotoxicity was 7.1%. On to `O=C1c2ccccc2C(=O)c2c1oc(C(F)(F)F)c2C(=O)c1ccccc1`, for which the cytotoxicity is -1.6%.

On to `CN=C1SC(CC(=O)Nc2sc3c(c2C#N)CCCC3)C(=O)N1C` (stereo not drawn), for which the cytotoxicity is 1.2%. Regarding `C=C(C)CSc1nc(C)c(Cc2ccccc2)c(=O)[nH]1`, the cytotoxicity is -0.4%.

For the compound `CCOc1ccc(-c2nnc3sc(-c4ccccc4OC)nn23)cc1`, the cytotoxicity is 22%.

Turning to `Oc1ccc(Nc2nc(-c3ccc4ccccc4c3)cs2)cc1`, the cytotoxicity was 53.6% (active). For `COc1ccc(CNC(=O)C2CC(c3ccc(OC)cc3)=NO2)cc1` (stereo not drawn), the cytotoxicity was -0.6%. Regarding `Cc1ccc2[nH]c(=O)c(-c3nc4cc(C)ccn4c3NCc3ccco3)cc2c1`, the cytotoxicity is -1.5%. To `CCOC(=O)CNc1c(-c2ccc(OC)cc2)nc2ccc(Cl)cn12` belongs 73.3% (active).

`O=S(=O)(C/C(=C/CO)S(=O)(=O)c1ccccc1)c1ccccc1`: the cytotoxicity is 51.2% (active).

As to `Cc1cc(C)c2nc(SCC(=O)N3CC(=O)Nc4ccccc43)c(C#N)cc2c1`, the cytotoxicity was 70.8% (active).
